Measured values: PubChem BioAssay AID1745848 (National Center for Advancing Translational Sciences (NCATS), 2022)
In all, about 2,100 compounds went through this assay and about 940 (45%) were called active. Inconclusive results (about 48%) are left out. The set was probably picked from earlier hits. The list shows a part of the results. Values without a mark were called inactive. Calls come from the whole dose curve; as a rule, active = well fitted inhibition curve with a large enough effect; inconclusive = small, poorly fitted or top-dose-only effect; inactive = no such curve, though single readings can be large or run the other way.

assay: Confirmatory qHTS for Inhibitors of ATXN expression; conditions: ATXN2-luciferase reporter cells, luminescence, 24 h; series mostly up to 11.5 µM; activity change, negative = inhibition: at the top concentration; note: nearly all actives have a fitted effect of over 65% in size;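 for activity change, negative = inhibition: 0% = DMSO vehicle wells and -100% = medium-only wells without cells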
Source text: PI: Daniel Scoles Ph.D. University of Utah School of Medicine, Salt Lake City, Utah MLPCN Grant: NS073009 Spinocerebellar ataxia type 2 (SCA2) is a multisystem neurodegenerative disease caused by a dominantly acting mutation leading to expansion of a polyQ domain in the ataxin-2 protein (ATXN2). SCA2 patients develop progressive ataxia and later lose function in other neuronal systems. Prominent parkinsonian signs develop in some patients. Like many neurodegenerative disorders, no symptomatic or disease-modifying treatments are known. The primary objective of the proposed research is to identify compounds inhibiting ATXN2 expression and to test them for efficacy in SCA2 mouse models. We have developed a cell-based assay paired with an in vivo mouse model using identical luciferase expression constructs. This approach takes advantage of an ATXN2-luciferase transgene, with the luciferase gene flanked by the upstream and downstream portions of the ATXN2 gene. Here we describe a 5-7 dose quantitative high thoroughput screen (qHTS) for compounds lowering ATXN2 expression. We screened the NIH Molecular Libraries Small Molecule Repository (MLSMR) and NCGC's mechanistically annotated (MIPE) and drug repurposing (NPC) collections of compounds for lowering expression of an ATXN2-luciferase reporter in HEK-293 cells. The assay is a multiplexed cell viability assay to ensure target reduction in the absence of cytotoxicity. Secondary qHTS assays included a CMV-luciferase reporter expressed in HEK-293 cells as well as a biochemical assay using recombinant luciferase to detect inhibitors of the reporter enzyme. Compounds that inhibit ATXN2 expression but is not cytotoxic were selected for confirmatory and secondary screens.
PROTOCOL TABLE (as described by Inglese J, Shamu CE and Guy RK. 2007) SEQUENCE No. (e.g., 1, 2, 3, etc.); PARAMETER (e.g., Cells, Incubation, Reagent, etc.); VALUE; DESCRIPTION. 1; Cells; 4 uL; white, solid bottom, 1536-well Greiner assay plate. 2; Incubation; 2 hr; 37 degree C in 5% humidified CO2. 3; Compounds; 23 nL; Kalypsis pintool (Wako USA) equipped with a 1536-well pin head. 4; Incubation; 24 hr; 37 degree C in 5% humidified CO2. 5; Reagent; 1 uL; Gly-Phe-7-Amino-4-trifluoromethylcoumarin. 6; Incubation; 30 min; 37 degree C in 5% humidified CO2. 7; Detection; Fluorescence; ViewLux plate reader (PerkinElmer). 8; Reagent; 3 uL; SteadyGlo luciferase solution (Promega). 9; Incubation; 5 min; room temperature. 10; Detection; Luminescence; ViewLux plate reader (PerkinElmer). NOTES (numbers refer to Sequence numbers above) 1. […] expressing ATXN2-luciferase reporter were suspended in phenol-red free DMEM and dispensed in assay plates using a Multidrop Combi dispenser (Thermo Fisher Scientific). Wells containing medium only were plated on each plate, and values were used to normalize (100% inhibition) in the luciferase and CellTiter-Fluor assays. 2. Assay plates were incubated. Evaporation was prevented by covering assay plates with metal lids containing holes to allow gas diffusion. 3. Compounds were added in a dose response manner with the final concentrations of 57, 11.4, 2.28, 0.46, 0.091, 0.018, 0.0037 uM. Vehicle-only plates, with DMSO being pin-transferred to columns 5-48, were inserted uniformly at the beginning and the end of each library to monitor and record any shifts in assay performance. 5. 125 uM Gly-Phe-7-Amino-4-trifluoromethylcoumarin (MP Biomedicals) working concentration was used at a final concentration of 25 uM. 7. To assess cell viability; the assay plates were read using the ViewLux high-throughput CCD imager (PerkinElmer), wherein single end-point fluorescence measurement was acquired (excitation 405/10; emission 540/25 nm). 8. Detection reagent SteadyGlo Luciferase (Promega) was added to the assay plate. 10. Luminescence is then measured on the ViewLux imager equipped with a clear emission filter using a 2 sec exposure. […]
Potency is the fitted concentration of half-maximal effect.

Row | Compound | Potency | activity change, negative = inhibition
1 | Cc1cc(Br)c(OCc2ccc(C(=O)N/N=C3\CC4CC=CC34)cc2)c(Br)c1 (stereo not given) | 28.2 µM (active) | –
2 | COc1cccc(/C=N/NC(=O)CNC(=O)C2COc3ccccc3O2)c1O (stereo not given) | 8.91 µM (active) | –
3 | CCOC(=O)c1c(NC(=O)/C=C/C(=O)O)sc(C)c1-c1ccc(Cl)cc1 | 25.1 µM (active) | –
4 | Oc1c(C(Nc2cccc(C(F)(F)F)c2)c2ccncc2)ccc2cccnc12 (stereo not given) | 3.55 µM (active) | –
5 | CCOc1ccccc1C(=O)Nc1ccc2nc(N3CCN(c4ncccn4)CC3)cc(C)c2c1 | 7.94 µM (active) | –
6 | Cc1ccc(SC2=C(Sc3ccc(C)cc3)C(=O)c3ccccc3C2=O)cc1 | – | 6.96% [at 57.5 µM]
7 | COc1ccc(-c2csc(NC(=O)c3ccccc3NS(=O)(=O)c3ccc(F)c(F)c3)n2)cc1 | 1.78 µM (active) | –
8 | CCOC(=O)c1ccc(N=c2sc(C(=O)OC)cc(=O)n2-c2ccc(C(=O)OCC)cc2)cc1 | 3.98 µM (active) | –
9 | CC(C)C(=O)NC(c1ccccc1)c1cc([N+](=O)[O-])c2cccnc2c1O (stereo not given) | 10 µM (active) | –
10 | CCOC(=O)N(C)c1c(CC)nc2c(OCc3ccccc3OC)cccn12 | – | -25.4% [at 57.5 µM]
11 | CCSc1nc2ccccc2n1C(=O)/C=C\c1ccc(OC)c(OC)c1 | 8.91 µM (active) | –
12 | NS(=O)(=O)c1ccc(CCNc2nn3c(-c4cccc(OC(F)(F)F)c4)cnc3s2)cc1 | 3.55 µM (active) | –
13 | CCCCC(=O)NC(c1ccc(N(C)C)cc1)c1ccc2cccnc2c1O (stereo not given) | 1.26 µM (active) | –
14 | COc1cccc(/C=N/NC(=O)c2c(-c3ccccc3)noc2C)c1O | 0.708 µM (active) | –
15 | COC(=O)Cc1[nH]n(-c2nc3ccccc3s2)c(=O)c1C(C)=Nc1ccc(C)cc1 | – | -90.6% [at 57.5 µM]
16 | COc1cc(/C=C/CN2CCC(C(=O)NC(c3ccc(F)cc3)c3ccc4ccccc4n3)CC2)ccc1OC(C)=O (stereo not given) | 17.8 µM (active) | –
17 | CN(C)C(=O)c1cccc(-c2cnc3c(NC=O)cc(-c4ccc(F)cc4)cn23)c1 | – | -12%
18 | O=C(CNC(=O)C1COc2ccccc2O1)N/N=C/c1ccc(O)cc1O (stereo not given) | 2.51 µM (active) | –
19 | Cc1ccc(CN2CCC(c3cc(-c4ccc(Cl)cc4)n[nH]3)CC2)cc1 | 28.2 µM (active) | –
20 | COc1ccc(C(=O)NNC(=S)NC(=O)c2ccccc2)cc1 | 14.1 µM (active) | –
21 | CC[C@H]1CN2CCc3cc(OC)c(OC)cc3C2C[C@@H]1C[C@H]1NCCc2cc(OC)c(OC)cc21 (stereo not given in full) | 0.316 µM (active) | –
22 | CCn1c(C)nc2cc(C(=O)N/N=C(\C)c3ccc(OC)cc3O)ccc21 | 15.8 µM (active) | –
23 | Cc1ccc(SCCC(=O)N/N=C/c2ccccc2O)cc1 | 3.55 µM (active) | –

Row | Compound | Potency | activity change, negative = inhibition
24 | OCCN1CCN(C2CCC(c3ccc(F)cc3)c3ccc(F)cc32)CC1 (stereo not given) | 25.1 µM (active) | –
25 | CN(C)C(=O)c1cccc(-c2cnc3c(NC=O)cc(-c4ccccc4N(C)C)cn23)c1 | – | -13%
26 | COc1ccccc1OCCN1CSC(=S)N(C)C1 | 17.8 µM (active) | –
27 | OC(c1ccccc1)(c1nc(-c2ccc3ccccc3c2)cs1)C(F)(F)F (stereo not given) | – | 26.4%
28 | O=S(=O)(c1ccc(F)cc1)c1snnc1-c1ccccc1 | 15.8 µM (active) | –
29 | CC(C)CC(NC(=O)c1ccc(Cl)cc1)C(=O)OCC(=O)c1ccc2c(c1)NC(=O)CO2 (stereo not given) | 28.2 µM (active) | –
30 | COc1cccc(OCC(=O)Nc2cc(Cl)ccc2Oc2ccccc2)c1 | – | -25.3%
31 | Cn1c(SCC(=O)N/N=C/c2ccc([N+](=O)[O-])s2)nnc1-c1ccc(Cl)cc1 | 10 µM (active) | –
32 | CC(=O)N(C1=C(Cl)C(=O)c2ccccc2C1=O)C1CCCCC1 | 8.91 µM (active) | –
33 | CCC(=O)NC(=S)NNC(=O)c1ccc(OC)cc1 | 15.8 µM (active) | –
34 | CCOc1ccc(/C=N/NC(=O)C(O)c2ccccc2)c(O)c1 (stereo not given) | 3.16 µM (active) | –
35 | Cc1ccc(C(C)C)c(OCc2ccc(C(=O)N/N=C/c3cccc(O)c3O)cc2)c1 | 2.82 µM (active) | –
36 | O=C(Oc1c(CN2CCOCC2)cc(Cl)c2cccnc12)c1cccs1 | 11.2 µM (active) | –
37 | Cc1[nH]c(-c2ccc(F)cc2)cc1C(=O)N1CCN(c2ccc(Cl)cc2)CC1 | 25.1 µM (active) | –
38 | COc1cccc(/C=N/NC(=O)c2nc(-c3ccccc3)cc(-c3ccccc3)n2)c1O | 1 µM (active) | –
39 | O=C(Cn1nc2ccccc2n1)N/N=C/c1cc([N+](=O)[O-])ccc1O | 3.16 µM (active) | –
40 | COc1ccc(-c2cc(NC=O)c3ncc(-c4cccc(C(=O)NCCN(C)C)c4)n3c2)cc1 | – | -22.5% [at 57.5 µM]
41 | Cc1nnc(-c2ccccc2)c(=O)n1/N=C/c1c(O)ccc2ccccc12 | 10 µM (active) | –
42 | CN(C)CCNC(=O)c1ccc(Cl)c2cc3ccccc3nc12 | 6.31 µM (active) | –
43 | OC(c1ccccc1)(c1nc(-c2cc3ccccc3o2)cs1)C(F)(F)F (stereo not given) | – | 8.38% [at 57.5 µM]
44 | Cc1c(C(=O)Nc2ccc(-c3nnc4n3CCCCC4)cc2)oc2c1ccc1ccccc12 | 3.16 µM (active) | –
45 | CCC(=O)NC(C)c1cc(Cl)c2cccnc2c1O (stereo not given) | 1.78 µM (active) | –
